Assay results reported in PubChem BioAssay AID1159580 (chemical genetic matrix, 2015).
In all, about 5,500 compounds went through this assay and about 2,000 (36%) were called active. Roughly 18% stayed inconclusive and do not appear here. Cut-off read from the data, not from the text of the source: active = normalized growth mostly below about 0.91 (no sharp cut-off); inconclusive = no clear call, values can overlap the other calls; inactive = mostly above about 0.92. Some of the results follow.

Test: chemical genetic growth profiling, strain panel (AID 1159580);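 note: tested at 20 µM; growth read once vehicle control cultures reached saturation at 30 °C; 1 = growth at the plate median or of vehicle wells; lower values mean less growth of the strain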
Conditions: S. cerevisiae deletion strains, growth OD

Measured: normalized growth

CCC1(C2=NCCN2)Cc2ccccc2O1 (stereo not given)
inactive: locus YAL021C, strain ccr4, hits give low values 0.996 | locus YAL026C, strain drs2, hits give low values 1.01 | locus YAL030W, strain snc1, hits give low values 1.01 | locus YAL040C, strain CLN3, hits give low values 1.07 | locus YBL061C, strain skt5, hits give low values 1 | locus YBR009C, strain hhf1, hits give low values 1.01 | locus YBR023C, strain chs3, hits give low values 1.01 | locus YBR171W, strain sec66, hits give low values 1.02 | locus YBR231C, strain swc5, hits give low values 0.998 | locus YBR279W, strain paf1, hits give low values 1.01 | locus YCL011C, strain gbp2, hits give low values 1.02 | locus YCL016C, strain dcc1, hits give low values 1 | locus YCL061C, strain MRC1 (second series), hits give low values 1.01 | locus YCL061C, strain MRC1, hits give low values 1 | locus YCL069W, strain vba3, hits give low values 1.01 | locus YCR088W, strain abp1, hits give low values 1.02 | locus YDL005C, strain med2, hits give low values 1 | locus YDL040C, strain nat1, hits give low values 1.01 | locus YDR001C, strain nth1, hits give low values 1.01 | locus YDR069C, strain doa4, hits give low values 1 | locus YDR137W, strain rgp1, hits give low values 1.01 | locus YDR159W, strain sac3, hits give low values 0.991 | locus YDR195W, strain ref2 0.967 | locus YDR297W, strain sur2, hits give low values 1 | locus YDR334W, strain swr1, hits give low values 1.01 | locus YDR335W, strain msn5, hits give low values 1.01 | locus YDR363W, strain ESC2, hits give low values 1.03 | locus YDR392W, strain spt3, hits give low values 0.818 | locus YEL003W, strain gim4, hits give low values 1.01 | locus YEL037C, strain rad23, hits give low values 1.01 | locus YEL061C, strain CIN8 (second series), hits give low values 1.01 | locus YER002W, strain NOP16, hits give low values 1.01 | locus YER015W, strain faa2, hits give low values 1 | locus YER016W, strain bim1, hits give low values 1.01 | locus YER111C, strain swi4, hits give low values 1.01 | locus YER155C, strain BEM2 (second series), hits give low values 0.973 | locus YFR010W, strain ubp6, hits give low values 1.01 | locus YGL167C, strain pmr1, hits give low values 1 | locus YGL173C, strain kem1, hits give low values 1.01 | locus YGL227W, strain vid30, hits give low values 1.01 | locus YGL240W, strain doc1, hits give low values 0.989 | locus YGL253W, strain hxk2, hits give low values 1.02 | locus YHR013C, strain ard1, hits give low values 0.964 | locus YHR027C, strain rpn1, hits give low values 1.01 | locus YHR142W, strain chs7, hits give low values 1.02 | locus YJL092W, strain hpr5, hits give low values 1.01 | locus YJL095W, strain BCK1 (second series), hits give low values 1.01 | locus YJL115W, strain asf1, hits give low values 1 | locus YJL129C, strain trk1, hits give low values 0.996 | locus YJL154C, strain vps35, hits give low values 1.01 | locus YJL164C, strain tpk1, hits give low values 0.995 | locus YJL166W, strain qcr8, hits give low values 1 | locus YJL187C, strain SWE1, hits give low values 1.01 | locus YKL160W, strain elf1, hits give low values 0.99 | locus YKR026C, strain gcn3, hits give low values 1.02 | locus YKR091W, strain srl3, hits give low values 1 | locus YLL001W, strain dnm1, hits give low values 1.01 | locus YLL026W, hits give low values 1 | locus YLL041C, strain sdh2, hits give low values 1.01 | locus YLR027C, strain aat2, hits give low values 1.01 | locus YLR221C, strain rsa3, hits give low values 1.01 | locus YLR258W, strain gsy2, hits give low values 1 | locus YLR262C, strain YPT6 (second series), hits give low values 0.995 | locus YLR320W, strain mms22, hits give low values 1 | locus YLR342W, strain FKS1, hits give low values 1 | locus YLR357W, strain rsc2, hits give low values 1.01 | locus YLR370C, strain arc18, hits give low values 1.01 | locus YLR384C, strain iki3, hits give low values 1.01 | locus YML120C, strain ndi1, hits give low values 1.01 | locus YMR058W, strain fet3, hits give low values 1.01 | locus YMR125W, strain sto1, hits give low values 1.01 | locus YMR129W, hits give low values 1 | locus YMR205C, strain PFK2, hits give low values 1 | locus YMR231W, strain pep5, hits give low values 1 | locus YMR263W, strain SAP30, hits give low values 1.01 | locus YMR307W, strain GAS1, hits give low values 1.03 | locus YNL071W, strain lat1, hits give low values 1.01 | locus YNL153C, strain GIM3, hits give low values 0.99 | locus YNL175C, strain NOP13, hits give low values 1.01 | locus YNL197C, strain WHI3, hits give low values 1.01 | locus YNL209W, strain ssb2, hits give low values 1 | locus YNL224C, strain SQS1, hits give low values 1.01 | locus YNL248C, strain rpa49, hits give low values 1 | locus YNL322C, strain KRE1 (second series), hits give low values 1 | locus YNL322C, strain KRE1, hits give low values 1.01 | locus YNR049C, strain mso1, hits give low values 1.01 | locus YOR001W, strain rrp6, hits give low values 1 | locus YOR070C, strain gyp1, hits give low values 1.01 | locus YOR080W, strain dia2, hits give low values 0.994 | locus YOR083W, strain WHI5 (second series), hits give low values 1 | locus YOR083W, strain WHI5, hits give low values 0.994 | locus YOR106W, strain vam3, hits give low values 1.01 | locus YOR265W, strain rbl2, hits give low values 1.01 | locus YOR270C, strain vph1, hits give low values 1.03 | locus YOR290C, strain snf2, hits give low values 0.965 | locus YPL051W, strain arl3, hits give low values 1 | locus YPL078C, strain atp4, hits give low values 1 | locus YPL106C, strain sse1, hits give low values 0.984 | locus YPL240C, strain hsp82, hits give low values 0.991 | locus YPL241C, strain CIN2, hits give low values 1.01
